The text below walks through data of PubChem BioAssay (NCI).

Assay [1] is described as follows: NCI Yeast Anticancer Drug Screen. Data for the rad50 strain (AID 155).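 Further: 0% = growth of vehicle-only cultures of the same strain.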 Conditions: S. cerevisiae rad50 strain growth inhibition; at 50.0 µM; hits give high values. The method in brief: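 Inhibition values express reduced yeast growth in compound-treated cultures relative to vehicle-treated controls.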
Assay [2] is described as follows: NCI Yeast Anticancer Drug Screen. Data for the mec2-1 strain (AID 157). Conditions: S. cerevisiae mec2-1 strain, at 50.0 µM, hits give high values. The method, boiled down: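 Using mec2-1 yeast: add compound, measure growth, express inhibition versus vehicle-treated cultures.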
Assay [3] can be described thus: NCI Yeast Anticancer Drug Screen. Data for the sgs1 mgt1 strain (AID 161).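 Further: 0% = growth of cultures given vehicle only.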 The following applies: S. cerevisiae sgs1 mgt1 strain, at 50.0 µM, hits give high values. The method, boiled down:
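Growth of a repair-deficient yeast mutant was monitored after compound treatment and expressed as inhibition relative to vehicle-treated cultures.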

Assay [4] can be described thus: NCI Yeast Anticancer Drug Screen. Data for the bub3 strain (AID 167). Conditions: S. cerevisiae bub3 mutant strain, at 50.0 µM, hits give high values. The method, boiled down:
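Steps: expose the mutant yeast strain to compound; grow alongside vehicle-treated cultures; measure growth; express inhibition against the vehicle cultures.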

Assay [5] can be described thus: NCI Yeast Anticancer Drug Screen. Data for the mlh1 rad18 strain (AID 175). Conditions: S. cerevisiae mlh1 rad18 strain growth inhibition; at 50.0 µM; hits give high values. The method, boiled down:
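Steps: expose repair-defective yeast to compound; measure growth; express inhibition against vehicle-treated controls.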

Assay [6] in a line: NCI Yeast Anticancer Drug Screen. Data for the cln2 rad14 strain (AID 165).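 Further: 0% = growth equal to vehicle treated cultures.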 Conditions: S. cerevisiae cln2 rad14 strain, at 50.0 µM, hits give high values. The method in brief:
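Yeast strain cln2 rad14, bearing defects in cell cycle control and DNA repair, serves as the test system; values reflect growth inhibition compared with vehicle.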

This is part of a sample that, as a whole, favours compounds with a hit. Of some 79,000 tested, about 15% had one in any assay. Values without a mark were called inactive. Active and inactive are the calls of the source. No stated cut-off is given here; in the data, active means growth inhibition above about 70%; inactive means the rest.

For `CCCCCC(=O)c1ccccc1`, the growth inhibition in assay [1] was -27.9%; in assay [2] it was -16.5%; in assay [3], -19.3%; in assay [4] it was -8.8%; in assay [5], -6.1%.
On the same counts, the results for `CCOC(CCc1c(C)nc[nH]c1=O)OCC` are -1.8%, 3.7%, -2.35%, 16.2% and -7.9%.
Take `CCCN(CCC)NC(=O)c1ccc(N=NN(C)C)cc1`: the growth inhibition was 0.15% in assay [1]; 32.8% in assay [2]; 8.4% in assay [3]; 39.9% in assay [4]; 21% in assay [5].
In the case of `Nc1ccc(S(=O)(=O)Nc2nc(CN3CCCCC3)cs2)cc1`, the growth inhibition in assay [1] is 7.25%; in assay [2], -2.5%; in assay [3], 3.3%; in assay [4], -1.4%; in assay [5] it was -7.85%.
`O=C1N=C2SCCCN2C1(c1ccccc1)c1ccccc1`: the growth inhibition was 4.2% in assay [1]; 21.2% in assay [2]; -3.4% in assay [3]; 0% in assay [4]; 6.9% in assay [5].
With `CCOC(=O)Oc1ccc2[nH]c3c(C)cc(N)c(C)c3c2c1`, the growth inhibition was 2.35% in assay [1]; -33.2% in assay [2]; -30.5% in assay [3]; -22.2% in assay [4]; -11.1% in assay [5].
With `Nc1cccc(CNC(=O)COc2ccc(Cl)c(Cl)c2)c1`, the growth inhibition in assay [1] was 84.7% (active); in assay [2], 68.9%; in assay [3], 89.7% (active); in assay [4] it was 79.8% (active); in assay [5], 82.8% (active).
Regarding `O=P(c1ccccc1)(c1ccccc1)c1ccccc1OCc1cccc(COc2ccccc2P(=O)(c2ccccc2)c2ccccc2)n1`, the growth inhibition is -7.05% in assay [1]; -7.5% in assay [2]; -11.7% in assay [3]; -2.6% in assay [4]; 31.1% in assay [5].
On the same counts, the results for `Cc1ccc(NC(=O)Oc2cccc(C(F)(F)F)c2)cc1` are -8.55%, 17.4%, 23.1%, 15.4% and 35.6%.
As to `CCC[CH2][Sn]([CH2]CCC)([O]C(=O)c1ccc(OC)c(OC)c1OC)[O][Sn]([CH2]CCC)([CH2]CCC)[O]C(=O)c1ccc(OC)c(OC)c1OC`, the growth inhibition was 85.7% (active) in assay [1]; 85% (active) in assay [2]; 86.3% (active) in assay [3]; 87.2% (active) in assay [4]; 86.3% (active) in assay [5].
For the compound `Cc1c(C(C)c2[nH]c3ccccc3c2C)[nH]c2ccccc12`, the growth inhibition in assay [1] was 8.1%; in assay [2], 0.45%; in assay [3], -11.6%; in assay [4], 17.4%; in assay [5], -13.6%.
For the compound `COC(=O)c1cc(C)nc(Cl)c1C(=O)O`, the growth inhibition in assay [1] is 1.55%; in assay [2] it was 4.95%; in assay [3], -2.2%; in assay [6], 0%; in assay [5], -5.9%.
Consider `CCn1c2c(c3ccccc31)[C@@H](c1ccc(Cl)cc1)CC1C(=O)N(c3ccccc3)C(=O)C21` (stereo partly specified), for which the growth inhibition is 17.8% in assay [1]; 33.3% in assay [2]; 14.8% in assay [3]; 38.4% in assay [4]; 35.5% in assay [5].
In the same order, the values of `O=C(NCCCl)NC(Cc1ccccc1)Cc1ccccc1` are 6.65%, 10.7%, 15%, 2.1% and 31.4%.
Regarding `BrC1=C(c2ccccc2)C2CCCCC2C1(Br)c1ccccc1` (stereo unspecified), the growth inhibition in assay [1] was 96.2% (active); in assay [2] it was 97.1% (active); in assay [3], 97.8% (active); in assay [4], 96.8% (active); in assay [5], 98% (active).
Take `N#CC1(C#N)CC1c1ccccc1` (stereo unspecified): the growth inhibition was 8.55% in assay [1]; 10.7% in assay [2]; 6.75% in assay [3]; -2.9% in assay [4]; 29.3% in assay [5].
Consider `CNc1cc2oc(=O)cc(C)c2cc1C`, for which the growth inhibition was 19.8% in assay [1]; -12.5% in assay [2]; 6.8% in assay [3]; 14.2% in assay [4]; 10.4% in assay [5].
As to `CNc1ccccc1C(=O)N/N=C/C1CCCCC1`, the growth inhibition is 0.6% in assay [1]; -2.65% in assay [2]; 16.6% in assay [3]; 9.85% in assay [4]; 8.35% in assay [5].
In the case of `CCC(CC)COC(=O)c1ccccc1C`, the growth inhibition in assay [1] was 7.45%; in assay [2], -0.15%; in assay [3], -0.85%; in assay [4] it was 15.4%; in assay [5], 0.6%.
In the same order, the values of `Clc1ccccc1-c1nnc(-c2cccc(-c3nnc(-c4ccccc4Cl)o3)n2)o1` are -1.65%, 6.75%, -6.55%, -3.4% and 12%.
Turning to `CCCOC(=O)c1ccccc1Cl`, the growth inhibition in assay [1] is 31.1%; in assay [2] it was 22.5%; in assay [3], 23.1%; in assay [4], 11.6%; in assay [5], 24.1%.
As for `Nc1ncnc2c1ccn2Cc1c(F)cccc1Cl`, the growth inhibition in assay [1] is -0.8%; in assay [2], -7.3%; in assay [3] it was -10.9%; in assay [4], 6.05%; in assay [5], -13.6%.
As for `Nc1c(-c2nc3ccccc3[nH]2)sc(=S)n1-c1ccc(Cl)cc1`, the growth inhibition in assay [1] was -11.6%; in assay [2], -30.7%; in assay [3] it was 2.75%; in assay [4] it was 7.8%; in assay [5], -6.5%.
In the same order, the values of `CN(C)CCCOCCn1c2c(c3ccccc31)CCCC2` are 19.2%, -1.2%, 12.9%, 15.8% and -89.5%.
In the same order, the values of `CCN(CC)CCCNc1cc(O)cc2cccnc12` are -1.5%, 5%, 26.6%, 2.3% and -0.35%.
On the same counts, the results for `Cc1nnc(-c2cn(C3OC(CO)C(O)C3O)c3ncnc(N)c23)nc1C` (stereo unspecified) are 6.2%, 15.9%, 1%, -4.1% and 8.9%.
Turning to `Cc1cc2c(cc1C)-c1c(N)nc(N)nc1CC2`, the growth inhibition in assay [1] was 2.2%; in assay [2], 9.95%; in assay [3], -8.6%; in assay [4] it was -15%; in assay [5], 12.7%.
As for `CCC(=O)[CH-]C(=O)CC.CCC(=O)[CH-]C(=O)CC.[Cu+2]`, the growth inhibition in assay [1] was 10.9%; in assay [2] it was -1.9%; in assay [3] it was 10.2%; in assay [4] it was -17.6%; in assay [5] it was 0%.
Turning to `COC(=O)C1CN=CN1CCc1ccccc1` (stereo unspecified), the growth inhibition was -2.05% in assay [1]; -10.6% in assay [2]; 5.25% in assay [3]; 2.5% in assay [4]; 45.8% in assay [5].
In the same order, the values of `COC(=O)c1cn[nH]c1CC(N)=O` are 35.9%, 11.5%, 25.1%, 12.3% and 19.9%.
`CC(NNC(=S)N1CC2CCC(CC2)C1)c1cccc[n+]1[O-]` (stereo unspecified): the growth inhibition in assay [1] is 93.1% (active); in assay [2], 37.4%; in assay [3], 92.5% (active); in assay [4], 48.8%; in assay [5] it was 59.6%.
In the case of `CC(C)C1C(=O)CCCC1=O`, the growth inhibition in assay [1] was -10.5%; in assay [2], 9.6%; in assay [3], -5.5%; in assay [4], -17.5%; in assay [5] it was -3.35%.
For `COC(=O)C1=C2C3(O)CC4CC5C3CCC(C)N5C24C2CCC(O)C(OC)C2C1OC(=O)c1ccccc1` (stereo unspecified), the growth inhibition in assay [1] was -34.6%; in assay [2] it was -38.3%; in assay [3], -20.9%; in assay [4], -30.4%; in assay [5], 4.35%.
`NC(=O)CN(CC(N)=O)C(N)=O`: the growth inhibition is -14.6% in assay [1]; -18% in assay [2]; -20.2% in assay [3]; -10.3% in assay [4]; -23.6% in assay [5].
Turning to `O=C(O)c1c[nH]c2c(Cl)cccc2c1=O`, the growth inhibition in assay [1] is 18.9%; in assay [2], -16.4%; in assay [3], 4.3%; in assay [4], 18.4%; in assay [5], 14.4%.
In the case of `COc1ccc(O)c(/C=N/NC(N)=S)c1`, the growth inhibition in assay [1] is 23.8%; in assay [2], -24.8%; in assay [3], -4.45%; in assay [4], -24.8%; in assay [5] it was -11.4%.
Turning to `CCC(=O)OCC[N+](C)(C)C`, the growth inhibition in assay [1] is -29.2%; in assay [2], -37.6%; in assay [3] it was -22.9%; in assay [4], -38.5%; in assay [5], -20.9%.
With `CC(C(=O)O)C(Nc1ncnc2c1ncn2C1OC(CO)C(O)C1O)C(=O)O` (stereo unspecified), the growth inhibition was -8.4% in assay [1]; -12.2% in assay [2]; -27.6% in assay [3]; 3.5% in assay [4]; -26.4% in assay [5].
Regarding `OCC1(CO)CCC=CO1`, the growth inhibition in assay [1] was 3.8%; in assay [2], -7.8%; in assay [3], 2.5%; in assay [4], 1.05%; in assay [5], 5%.
For `O=C1c2cccc(O)c2C(=O)c2c(OC3OC(CO)C(OC4OC(CO)C(O)C(O)C4O)C(O)C3O)cccc21` (stereo unspecified), the growth inhibition in assay [1] is 94.2% (active); in assay [2], 36.2%; in assay [3] it was 32.5%; in assay [4], 4.15%; in assay [5], 31.4%.
As for `O=Cc1cc(O)ccc1[N+](=O)[O-]`, in assay [3], the growth inhibition is -9.55%.
